Out of some 48,000 compounds screened, about 13,000 (27%) showed an effect of 50% or more. Some of the results follow.

The subject of the assay is Wolbachia pipientis. Put plainly: Anti-Wolbachia Cell-Based Screen. It counts as functional. Details: scale not given: in the data most compounds retested in dose-response had high values. The conditions noted are these: 5 µM.
On to `COC1CCN(C(=O)c2ccc3ncsc3c2)CC1`, for which the “Percent Effect” value is reported as 13.06%.
Then `CC(C)(C)c1cc(CN2CCOCC(O)C2)n[nH]1` (stereo not drawn), with 40.36%.
Consider `CN(C)Cc1nn(C)c2c1CN(S(=O)(=O)c1ccccc1F)C2`, for which the “Percent Effect” value was determined as 3.844%.
For the compound `CN(C)c1cc(C2CCCN(C(=O)c3noc4c3CCCC4)C2)ccn1` (stereo not drawn), the “Percent Effect” value was 145.2%.
Turning to `CC(C)Cc1nc(NC(=O)c2cc(-c3cccnc3)n[nH]2)n[nH]1`, the “Percent Effect” value turned out to be 127.5%.
For `Cc1ncc(CC(=O)N2CCCC(COc3ccc(F)cc3)C2)c(=O)[nH]1` (stereo not drawn) the value was 33.2%.
For `Cc1cc(F)ccc1S(=O)(=O)N1CCN(C)Cc2ccccc21`, the “Percent Effect” value is on record as -7.823%.
`NC(=O)C1CCN(C(=O)c2ccn(-c3ccc(F)cc3)n2)C1` (stereo not drawn): the “Percent Effect” value was -7.383%.
Regarding `O=C(NCC1CCOCC1)[C@@H]1C[C@@H]2[C@@H](CCN2Cc2ccoc2)O1`, the “Percent Effect” value was 102.5%.
With `COC(=O)C(NC(=O)c1ccc(N(C)C)nc1)c1ccccc1` (stereo not drawn), the “Percent Effect” value is reported as 15.6%.
Consider `COc1ccnc(N2CCC3(CC2)[C@H](O)C[C@@H]3OCCN(C)C)n1`, for which the “Percent Effect” value is on record as -4.525%.
In the case of `Fc1cccc(CN2CCC(c3n[nH]c4ncccc34)CC2)c1F`, the “Percent Effect” value stood at -6.364%.
Consider `O=C(CCOc1ccccc1F)N1CCC(O)CC1`, for which the “Percent Effect” value is listed as 96.9%.
For `Cn1ccnc1C(=O)N1CCC2(CCN2c2ncccn2)C1.O=C(O)C(F)(F)F` (stereo not drawn) the value was 99.87%; for `COc1ccc(N2CCCC3(C2)CN(c2nncs2)CCO3)cc1` (stereo not drawn), -4.383%.
In the case of `CC(C)C(=O)N1CCC(n2nc(-c3ccco3)ccc2=O)CC1`, the “Percent Effect” value came to 101.9%.
Then `CS(=O)(=O)N1CCCC(C(=O)Nc2cnn(Cc3ccc(F)cc3)c2)C1` (stereo not drawn), with 99.84%; and `CC(C)CN1CCc2[nH]cnc2C12CCN(C(=O)c1cc[nH]n1)CC2`, with -17.95%; and `Cc1nccn1C1CCCN(C(=O)c2ccc(-n3cccn3)nc2)C1` (stereo not drawn), with 122%.
For `c1ccc(C2CCCN2C2CSCCSC2)nc1` (stereo not drawn) the value was 20.29%.
Then `COC(=O)CN(C(=O)c1ccc(Cl)cn1)c1cccc(F)c1`, with -0.7063%; and `O=c1c(-c2ccnc(NC3CCCCC3)n2)cnc2sc(Cl)cn12`, with 123.9%; and `Cc1nn(C)c(C)c1C1CCCN1C(=O)c1ccc(CN(C)C)cc1` (stereo not drawn), with 0.5484%.
For `COc1c(F)cc(NC(=O)N2CCC(CSC)C2)cc1F` (stereo not drawn), the “Percent Effect” value was -4.081%.
Turning to `O=C(O)C(F)(F)F.O=C([C@H]1CC[C@@H]2[C@@H](CCN2Cc2nccs2)O1)N1CCCCO1`, the “Percent Effect” value was -6.039%.
As to `OC1(CNCCSCc2ccccc2)CCCNC1` (stereo not drawn), the “Percent Effect” value came to 3.749%.
For the compound `CC(Oc1ccc(F)cc1F)C(=O)N1CCC2(CC1)CC(=O)N(C)C2` (stereo not drawn), the “Percent Effect” value was -15.1%.
Take `CCNc1nc(-c2cccnc2)c(-c2ccnc(N3CCOCC3)n2)s1`: the “Percent Effect” value is 59.36%.
As for `Cc1ccc(N2CCC(C3CCN(CC(C)C)CC3)C2)nn1` (stereo not drawn), the “Percent Effect” value was -23.48%.
Consider `N[C@H]1CC[C@@H](NC(=O)c2ccc3nc(-c4ccc(F)cc4)cn3c2)CC1`, for which the “Percent Effect” value was -22.5%.
With `O=C(c1cc(C2CCCCN2C(=O)C2CCC2)n[nH]1)N1CCOCC1` (stereo not drawn), the “Percent Effect” value is 97.85%.
For `CCn1c(C2CCCN(S(=O)(=O)C3CC3)C2)nn(CCN(C)C)c1=O` (stereo not drawn) the value was 1.006%; for `Cn1cnc2cc(C(=O)NS(=O)(=O)c3ccc(F)cc3)ccc21`, -13.37%.
For the compound `CN(Cc1ccco1)Cc1cnc2n1CCN(S(C)(=O)=O)CC2.O=C(O)C(F)(F)F`, the “Percent Effect” value is 3.882%.
For `CN(C)CCCNC(=O)C(c1cccc(F)c1)N(C)C` (stereo not drawn), the “Percent Effect” value was 6.227%.
Consider `CCCN1CC(C(=O)Nc2ccccn2)CC1=O` (stereo not drawn), for which the “Percent Effect” value was -15.01%.
For `CCc1c(C(=O)N2CCN(c3cnccn3)CC2)cnn1C(C)(C)C`, the “Percent Effect” value is 78.79%.
Regarding `Cc1ccc(S(=O)(=O)NCCNC(=O)c2ccoc2)cc1F`, the “Percent Effect” value is -0.905%.
`CCSCCNc1nc(-c2ccccn2)nc2c1c(C)nn2C`: the “Percent Effect” value is -9.72%.
In the case of `CN(Cc1ccon1)CC1CCOc2ccccc2C1` (stereo not drawn), the “Percent Effect” value is given as -13.25%.
As to `CN(C)CC1COCCN1C(=O)C1(c2cccs2)CCCC1.O=CO` (stereo not drawn), the “Percent Effect” value was -9.313%.
Take `CN(CCN1CCCCCC1)Cc1cnc(N)nc1`: the “Percent Effect” value was -0.8813%.
As for `CCOCC1CN(S(C)(=O)=O)Cc2cnn(CC3CCOCC3)c21.O=C(O)C(F)(F)F` (stereo not drawn), the “Percent Effect” value is on record as -18.06%.
Take `CN(Cc1cc(=O)c(O)co1)C1CCCN(c2ccccc2)C1` (stereo not drawn): the “Percent Effect” value turned out to be -2.476%.
As to `CCNC(=O)C1CCN(c2nccc(C3CCCC3)n2)C1` (stereo not drawn), the “Percent Effect” value is reported as -5.882%.
Turning to `O=C(CN1CCCCC1Cn1cncn1)NC1CCN(C2CC2)CC1` (stereo not drawn), the “Percent Effect” value came to -6.056%.
Consider `CC(C)C(C)N(C)C(=O)COc1ccccc1C#N` (stereo not drawn), for which the “Percent Effect” value was found to be 106.3%.
For `O=C(NCc1cccnc1)[C@@H]1C[C@@H]2CCN(c3ncc(F)cn3)C[C@@H]2O1.O=C(O)C(F)(F)F.O=C(O)C(F)(F)F` the value was 11.34%; for `O=C(CN1CCOCS1(=O)=O)NCCc1ccc(Cl)cc1`, 2.599%.
As for `Cn1cncc1-c1nnc([C@H]2CCN(Cc3ncc[nH]3)C2)o1`, the “Percent Effect” value is -1.708%.
Regarding `CN(Cc1n[nH]c(=O)n1Cc1cccs1)S(C)(=O)=O`, the “Percent Effect” value is 2.826%.
Consider `O=C(COCC(F)(F)F)Nc1nncs1`, for which the “Percent Effect” value is 9.109%.
Take `Cc1nc(CN(C)C(=O)C2CC(=O)N(c3cccc(O)c3)C2)cs1` (stereo not drawn): the “Percent Effect” value was -3.806%.
Regarding `CCCC(C#N)NC(=O)c1sccc1CC` (stereo not drawn), the “Percent Effect” value is 99.07%.
For `NC(=O)CSc1nccc(-c2ccc3c(c2)OCO3)n1` the value was 94.21%; for `CCCn1cc(-c2ccnc(NC3CCc4ccccc43)n2)c(C)n1` (stereo not drawn), -0.7424%; for `Cn1cnnc1C1CCCN(C(=O)c2ccc3c(c2)OCCCO3)C1` (stereo not drawn), 0.4143%.
In the case of `CCOc1cccc(CN2CCCn3nc(CNS(C)(=O)=O)cc3C2)c1`, the “Percent Effect” value was -2.285%.
Take `COc1ccc(C(C(=O)O)N(C)Cc2ccon2)cc1Cl` (stereo not drawn): the “Percent Effect” value was 4.9%.
In the case of `CSCCC(=O)N1CCN(CC(O)C(C)(C)C)CC1` (stereo not drawn), the “Percent Effect” value is on record as -10.5%.
Take `Cc1n[nH]c(SCC(=O)NC(c2ccccn2)C(C)C)n1` (stereo not drawn): the “Percent Effect” value is 0.231%.
Then `NC(=O)C1=NC2=NS(=O)(=O)c3ccccc3N2N1Cc1ccc(Cl)cc1`, with 1.46%.
As to `CC(C)Cc1cc(C(=O)N2CCCC(n3cncn3)C2)[nH]n1` (stereo not drawn), the “Percent Effect” value is recorded as 6%.
`Nc1nccc(NCc2cc3n(n2)CCCN(C2CCCCC2)C3)n1`: the “Percent Effect” value was 13.65%.
In the case of `COCCNCc1cc2ccc(C)c(C)c2[nH]c1=O`, the “Percent Effect” value came out at 110.6%.
`COCCN1CCC(CNc2nc3ccccc3o2)CC1`: the “Percent Effect” value is on record as 8.013%.
As for `COCC(=O)N1CCN(C(=O)c2cccs2)[C@@H](C(=O)OC)C1`, the “Percent Effect” value is on record as -3.923%.
For the compound `CNC(=O)CCc1cc(C2CCCN2C(=O)CO)nc(C)n1` (stereo not drawn), the “Percent Effect” value was found to be 135.9%.
On to `Cc1nc(CN(C)C2CCN(CCc3ccc4c(c3)CCO4)C2)no1` (stereo not drawn), for which the “Percent Effect” value was found to be 131.2%.
Take `CC(CCN1CCn2nc(CNC(=O)N(C)C)cc2C1)c1ccccc1` (stereo not drawn): the “Percent Effect” value was -9.419%.
As for `COc1ccc(C)cc1CCNS(C)(=O)=O`, the “Percent Effect” value was 4.512%.
As to `Cc1nc(CN2CCC3(CCN(Cc4cnn(C)c4)C3)C2=O)cs1` (stereo not drawn), the “Percent Effect” value is 104.5%.
Turning to `NC(=O)N1CCCC(C(=O)NCCOc2ccc(F)c(F)c2)C1` (stereo not drawn), the “Percent Effect” value is reported as -0.02905%.
For the compound `CC(C)(C)c1ncc(C(=O)NCCNC(=O)Cc2ccccc2)s1`, the “Percent Effect” value worked out at 94.92%.
In the case of `Cc1ccc(N2CCCC(c3[nH]ncc3-c3ccccc3)C2)nn1` (stereo not drawn), the “Percent Effect” value is 25.67%.
`O=C(Nc1nnc(N2CCCCC2)[nH]1)c1cccs1`: the “Percent Effect” value is recorded as 3.867%.
In the case of `CCN(CC)C1(Cc2cc(CC(C)C)on2)COC1`, the “Percent Effect” value stood at -8.16%.
For `Fc1ccccc1-c1noc2c1CN(CC1CC1)CC2` the value was -13.76%.
With `COC(C)c1nc(CN2CCNCC2)cs1` (stereo not drawn), the “Percent Effect” value was 8.778%.
Take `CC(=O)N1CCC(N2C[C@@H](F)[C@@H](OCc3nc4ncccc4[nH]3)C2)CC1`: the “Percent Effect” value was found to be -11.9%.
Turning to `OC1(Cn2ccc3ncccc32)CCN(Cc2cccs2)CC1`, the “Percent Effect” value stood at 107.1%.
For `Cc1ccsc1[C@@H]1CCN(C(=O)CCCn2cncn2)C[C@H]1O`, the “Percent Effect” value worked out at 10.3%.
As for `Cc1cnn(C2CCCN(C(=O)CCc3cnn(C)c3)C2)c1` (stereo not drawn), the “Percent Effect” value is on record as 94.12%.
As to `CC(C)N1CCCC(C(=O)N2CCc3c(nc(CC4CC4)[nH]c3=O)C2)C1` (stereo not drawn), the “Percent Effect” value is 6.947%.
For `Cc1cnn(CC2CCCN2C(=O)CCc2ccncc2)c1` (stereo not drawn) the value was 138.1%; for `Cc1nc(N2CCN(C)CC2)ncc1C(=O)N1CC(C)(C)C(C)(O)C1` (stereo not drawn), -4.468%.
Turning to `CCCC(=O)N(Cc1ccncc1)C(C)CC` (stereo not drawn), the “Percent Effect” value was -14.56%.
Turning to `CC(C)(C)CC(=O)NCCn1nc(C2CCNC2)c2cccnc21.Cl` (stereo not drawn), the “Percent Effect” value is given as 117.2%.
For the compound `COc1c(C2CCCN2CCOc2ccccc2C#N)c(C)nn1C` (stereo not drawn), the “Percent Effect” value is -6.58%.
For the compound `c1ccc(-c2cc(CN3CCC(c4ccn[nH]4)CC3)on2)cc1`, the “Percent Effect” value is on record as -18.74%.
Then `O=C(NCCNc1ncccn1)c1ccc(OCc2ccccc2)nc1`, with -6.041%; and `O=C(COc1cccnc1)NCc1nncn1C1CCCCC1`, with -1.054%; and `O=C(CCC1CCN(C(=O)c2csnn2)CC1)NCc1cccc(Cl)c1`, with -4.206%.
For `CC1(C)Cc2nc(C(C)(C)C)ncc2C(NC(=O)C2(N)CC2)C1` (stereo not drawn) the value was 76.58%.
For `CC(=O)N1N=C(c2ccccc2)OC1C(=O)NCCc1ccc(C)cc1` (stereo not drawn) the value was 114.7%; for `N[C@@H]1CC[C@H](C(=O)NCCn2cc(Cl)cn2)C1`, -5.887%.
Consider `O=c1c2sccc2nc2n1CCN(Cc1cccs1)CC2`, for which the “Percent Effect” value is recorded as 5.975%.
On to `CCc1noc(-c2ccc(SCC(=O)O)nc2)n1`, for which the “Percent Effect” value is listed as 5.745%.
In the case of `O=C(c1cccnc1)N1CCN(c2ccc(-n3cccc3)nn2)CC1`, the “Percent Effect” value was -8.085%.
In the case of `O=C(c1ccc2c(c1)OCO2)N1CCN2C(=O)NC[C@H]2C1`, the “Percent Effect” value is reported as 6.694%.
Then `O=C(c1ccn(-c2cccc(F)c2)n1)N1CCCC(n2cccn2)C1` (stereo not drawn), with 0.279%; and `CC(C)N1CCN(C(=O)C(C)n2cncn2)CC1` (stereo not drawn), with 90.2%.
Consider `CN(Cc1ccsc1)C(=O)c1cccc(S(=O)(=O)NCC2CCCO2)c1` (stereo not drawn), for which the “Percent Effect” value is 104.2%.
Then `NCC1CCCN(c2nc(-c3ccccc3)nc3c2CCNCC3)C1` (stereo not drawn), with -16.76%; and `Cc1ccc(CN2CCNC(=O)C2CC(=O)NCc2n[nH]c(C)n2)cc1` (stereo not drawn), with 3.294%; and `CCn1nc2c(cc1=O)CN(Cc1nc(-c3ccsc3)no1)CC2`, with -2.212%.
With `CC(C)[C@H]1CN(CCS(C)(=O)=O)C[C@@H]1NC(=O)c1ccc(=O)[nH]c1`, the “Percent Effect” value worked out at -6.33%.
For `Cc1nc(CN2CCCC(c3nccs3)C2)cs1` (stereo not drawn), the “Percent Effect” value is listed as 114.8%.

Values taken from ChEMBL document CHEMBL3988442, “University of Dundee, Small-Polar-MMV Screening Library” (2021).
